Data taken from PubChem BioAssay (NCI).
Compounds without any hit were thinned out: in the full panel of roughly 79,000, 15% have a hit. Rule as the data show it: active = growth inhibition above about 70%; inactive = the rest.

Assays:
[1] = NCI Yeast Anticancer Drug Screen. Data for the rad50 strain (AID 155);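 also: 0% = growth of vehicle-only cultures of the same strain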; details: S. cerevisiae rad50 strain growth inhibition; at 50.0 µM; hits give high values
Procedure, shortened: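 Yeast carrying a defined DNA repair defect were exposed to test compounds, and growth was compared with vehicle-treated controls to give percent inhibition.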

[2] = NCI Yeast Anticancer Drug Screen. Data for the mec2-1 strain (AID 157); details: S. cerevisiae mec2-1 strain, at 50.0 µM, hits give high values
Procedure, shortened: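 Mutant yeast (mec2-1) grown with compound; growth inhibition relative to vehicle control reported.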

[3] = NCI Yeast Anticancer Drug Screen. Data for the sgs1 mgt1 strain (AID 161);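 also: 0% = growth of cultures given vehicle only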; details: S. cerevisiae sgs1 mgt1 strain, at 50.0 µM, hits give high values
Procedure, shortened: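 Compounds are added to genetically altered yeast, and growth is compared with cultures given vehicle alone to give percent inhibition.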

[4] = NCI Yeast Anticancer Drug Screen. Data for the cln2 rad14 strain (AID 165);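 also: 0% = growth equal to vehicle treated cultures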; details: S. cerevisiae cln2 rad14 strain, at 50.0 µM, hits give high values
Procedure, shortened: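 Readout is yeast growth inhibition versus vehicle-treated controls, using a strain with cln2 and rad14 alterations exposed to compound.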

[5] = NCI Yeast Anticancer Drug Screen. Data for the bub3 strain (AID 167); details: S. cerevisiae bub3 mutant strain, at 50.0 µM, hits give high values
Procedure, shortened: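 Compounds were applied to a genetically altered yeast strain carrying a cell-cycle control defect. Growth inhibition was scored against vehicle-treated controls.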

[6] = NCI Yeast Anticancer Drug Screen. Data for the mlh1 rad18 strain (AID 175); details: S. cerevisiae mlh1 rad18 strain growth inhibition; at 50.0 µM; hits give high values
Procedure, shortened: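 Genetically defined yeast (DNA repair-deficient) exposed to compounds; growth inhibition determined relative to vehicle.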

Measured: growth inhibition

O=C1c2ccccc2C(=O)N1/N=[N+](\[O-])N1Cc2ccccc2C1
inactive: [1] 18.4% | [2] 27.9% | [3] 24.1% | [4] -18.2% | [5] 7.65% | [6] 28.2%

C/C(=C/C(=O)Nc1ccc2ccccc2c1)Nc1ccc2ccccc2c1
inactive: [1] -5.4% | [2] 6.65% | [3] 5.9% | [4] -8.95% | [5] 10.4% | [6] -15.1%

CCN(CC)c1c(C)c(-c2ccccc2)oc(=O)c1Cl
inactive: [1] 0.3% | [2] -1.05% | [3] 3.7% | [4] 11.1% | [5] 6.85% | [6] 6.95%

CC(=O)OC(C)(C#N)C(C)(C#N)OC(C)=O (stereo not drawn)
inactive: [1] -13.3% | [2] -6.4% | [3] -1.1% | [4] -37.1% | [5] -8.75% | [6] -20.3%

COC1C2CC3C4(CCC5C6(C)CCCC53C(C14)N(C)C6)CC21CCC23C4C=C5C6=C(CCC5(CC42)C3O1)C1(C)CC(C6)CN(C)C1 (stereo not drawn)
inactive: [1] 33.6% | [2] 9.35% | [3] 22.9% | [4] 15.6% | [5] 18.5% | [6] 26.6%

CCC(C)C(C)/C(C)=N/Nc1ccc([N+](=O)[O-])cc1[N+](=O)[O-] (stereo not drawn)
inactive: [1] 13.7% | [2] -10% | [3] 0.25% | [4] -34.9% | [5] 6.6% | [6] -26.4%

O=C(CNOCc1ccccc1)OCc1ccccc1
inactive: [1] 25.5% | [2] 16.1% | [3] 2.65% | [4] -6.8% | [5] 3.45% | [6] 19.4%

Cc1cc(N(CCC#N)CCC#N)ccc1/C=C(\N=[N+]=[N-])C(=O)NC(=O)COc1ccccc1
inactive: [1] 16.1% | [2] -19.8% | [3] 4.7% | [4] 11.9% | [5] -6.65% | [6] -9.05%

CCC1=NC(C(F)(F)F)(C(F)(F)F)N=C(N2CCOCC2)O1
inactive: [1] 23.8% | [2] 6.15% | [3] 9.2% | [4] 14.4% | [5] 22.4% | [6] 2.2%

CCOC(=O)C(C)(OCC)OCC
inactive: [1] -13.4% | [2] -13.2% | [3] -17.2% | [4] -8.55% | [5] -0.3% | [6] 11.9%

Cc1ccc(SCC(OCn2cnc3c(Cl)nc(N)nc32)[C@H](C)F)cc1 (stereo partly drawn)
inactive: [1] 32.2% | [2] 23.4% | [3] 56.5% | [4] 24.9% | [5] 66% | [6] -50.9%

Cc1nn(-c2ccccc2)c(SC(C)(C)C)c1C=NCCN=Cc1c(C)nn(-c2ccccc2)c1SC(C)(C)C
inactive: [1] 28.6% | [2] 15.3% | [3] 18.2% | [4] 24.3% | [5] -5.85% | [6] 18.8%

CCOC(=O)C[n+]1ccc(C(=O)OCC)cc1
inactive: [1] -7.1% | [2] -15.2% | [3] 0.05% | [4] 2.3% | [5] 11.1% | [6] 3.5%

CCOC(=O)Cn1c(C(F)(F)F)nc2nc(Cl)c(Cl)nc21
inactive: [1] -0.6% | [2] -22.9% | [3] -33.5% | [4] -94.9% | [5] -19.9% | [6] -17.1%

[N-]=[N+]=NC(=O)c1ccc(S(=O)(=O)c2ccc(F)cc2)cc1
inactive: [1] 13.4% | [2] 21.8% | [3] 7.6% | [4] 7.85% | [5] 3% | [6] 38.5%

Cc1ccc(S(=O)(=O)NCc2cccc([N+](=O)[O-])c2)cc1
inactive: [1] 6.25% | [2] -15.8% | [3] -13.6% | [4] 19% | [5] 18.2% | [6] 14.8%

CCCCN(CCCC)c1c([N+](=O)[O-])c(=O)nc2ccccn12
inactive: [1] 21.1% | [2] -3.35% | [3] 5.7% | [4] 11.7% | [5] 11.2% | [6] 37.9%

O=C(O)/C=C/C1CCCCC1
inactive: [1] 26.4% | [2] 14.3% | [3] 3.95% | [4] 4.35% | [5] -6.4% | [6] 21.2%

N=Cc1ccccc1O
inactive: [1] -3.3% | [2] -10.3% | [3] -4.8% | [4] 7.8% | [5] 2.9% | [6] 2.55%

CCCCOC(=O)/C=C/C(=O)N1CCN(C(=O)/C=C/C(=O)OCCCC)C(C)C1 (stereo not drawn)
inactive: [1] 33.7% | [2] 24.7% | [3] 20.8% | [4] -11.1% | [5] 24.9% | [6] 34.6%

OCC1OC(n2cc[nH]c2=S)C(O)C1O (stereo not drawn)
inactive: [1] 8.5% | [2] 7.6% | [3] -2.6% | [4] 4.45% | [5] 10.2% | [6] -12.7%

Cc1ccc(S(=O)(=O)N2CCCSCCSCCCN(S(=O)(=O)c3ccc(C)cc3)CC2)cc1
inactive: [1] 8.85% | [2] -10.8% | [3] 4% | [4] -45% | [5] -10.1% | [6] 2.05%

CC1=NN2C(=O)CSC2=NC(C)(C)C1
inactive: [1] -5.35% | [2] -12.8% | [3] 7.45% | [4] 25.9% | [5] -5.75% | [6] -9.95%

CS(=O)(=O)/C=C/c1ccccc1
inactive: [1] -19.4% | [2] -8.15% | [3] -7.35% | [4] 1.8% | [5] -2.1% | [6] 0.75%

COc1ccc(C2S/C(=C\c3ccccc3)C(=O)N2NC(=O)Cc2ccccc2)cc1 (stereo not drawn)
inactive: [1] -12.8% | [2] -54.2% | [3] -7.5% | [4] -69.7% | [5] -18.6% | [6] -12%

CC1(C)CC(=O)C(/C(=N/NC(=S)NN)C(=O)Nc2nc3ccc([N+](=O)[O-])cc3s2)C(=O)C1
inactive: [1] 35.8% | [2] 20.2% | [3] -15.2% | [4] -26.9% | [5] 1% | [6] 16.4%

CCCCCC(C)(C)O
inactive: [1] 7.6% | [2] -6.55% | [3] -3.9% | [4] -40.9% | [5] 4.75% | [6] -4.75%

CN(C)CCCN1CCC2(CCC(C(C)(C)C)CC2)CC1
inactive: [1] 40% | [2] -16.1% | [3] -0.3% | [4] -19.1% | [5] -31.2% | [6] 49.8%

O=C(O)c1c(Br)c(Br)c(Br)c(Br)c1C(=O)Nc1cccc2c(O)cccc12
inactive: [1] 42.4% | [2] 24.9% | [3] 25.2% | [4] 14.4% | [5] 24.3% | [6] 44.9%

CCCC(C)C(=O)OC1CCCC1 (stereo not drawn)
inactive: [1] 11% | [2] -8.1% | [3] 5.3% | [4] -5.1% | [5] 13.6% | [6] 2.95%

COc1ccccc1NC(=O)CC(=O)N/N=C/c1ccc(N(CCC#N)S(=O)(=O)c2ccccc2)cc1
inactive: [1] -48.4% | [2] 0.8% | [3] -20.6% | [4] 10.4% | [5] -15.8% | [6] -14.5%

O=C1Nc2ccc3[nH]ncc3c2C1=O
inactive: [1] 11.7% | [2] -0.65% | [3] -2.45% | [4] -11.8% | [5] -9.55% | [6] 7.6%

CCc1ccc2ccccc2c1N
inactive: [1] 20.6% | [2] 8.05% | [3] 6.1% | [4] -1.65% | [5] -0.3% | [6] 15.1%

CC(O)C(NC(=O)c1cnc2ccccc2n1)C(=O)O (stereo not drawn)
inactive: [1] -8.45% | [2] -5.1% | [3] 17.8% | [4] -17.1% | [5] 15.9% | [6] -11.8%

CCCCNc1ccc2c(c1)Cc1ccccc1-2
inactive: [1] 18.9% | [2] -4.1% | [3] 15.8% | [4] 3.25% | [5] -18.8% | [6] -8.35%

O=C(O)COc1cc([N+](=O)[O-])c(Cl)cc1Cl
inactive: [1] 7.75% | [2] -11.9% | [3] 18.6% | [4] 15.6% | [5] -1.4% | [6] 20.6%

NCCCCC(C(=O)NCC(=O)O)N(C(=O)OCc1ccccc1)C(=O)OCc1ccccc1 (stereo not drawn)
inactive: [1] -2% | [2] -4.6% | [3] -0.55% | [4] -33.1% | [5] -2.2% | [6] -2.05%

O=C(O)C(Br)C(Br)C(=O)Nc1cccc(Cl)c1 (stereo not drawn)
inactive: [1] 0.5% | [2] -47.2% | [3] 21.2% | [4] -27.8% | [5] 5.75% | [6] 20.2%
